Results filed as inconclusive are left out. The source made the active and inactive calls. Unless noted, calls come from the whole dose curve; as a rule, active = well fitted curve in either direction with a large enough effect (not every such curve was filed as active); inconclusive = small, poorly fitted or top-dose-only effect, or another doubt; inactive = flat fitted curve, though single readings scatter.
Assays:
[1] = AP1 Signaling Pathway (AID 357); details: ME-180 AP-1-bla reporter, EGF-induced, beta-lactamase ratio, 5 h; at 17.2 µM (top of the series) unless noted; note: % is set by controls: 0 for no effect and ±100 for the full control effect
How it was run: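 Modulation of EGF-driven AP-1 transcription was assessed with a beta-lactamase reporter in ME-180 cells. Compound and EC50 EGF were co-incubated 5 hours at 37 °C before 2.5-hour CCF4 loading at room temperature and dual-emission reading.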

[2] = biological target: Cytochrome P450 1A2 (Homo sapiens) (UniProt P05177); experiment: p450-cyp1a2 (AID 410; calls by dose curve; note: potency is the fitted concentration of half-maximal effect;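 for activity change, negative = inhibition: -100% = full effect of reference inhibitor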)
Sequence of Cytochrome P450 1A2 (Homo sapiens) (P05177 whole entry, looked up): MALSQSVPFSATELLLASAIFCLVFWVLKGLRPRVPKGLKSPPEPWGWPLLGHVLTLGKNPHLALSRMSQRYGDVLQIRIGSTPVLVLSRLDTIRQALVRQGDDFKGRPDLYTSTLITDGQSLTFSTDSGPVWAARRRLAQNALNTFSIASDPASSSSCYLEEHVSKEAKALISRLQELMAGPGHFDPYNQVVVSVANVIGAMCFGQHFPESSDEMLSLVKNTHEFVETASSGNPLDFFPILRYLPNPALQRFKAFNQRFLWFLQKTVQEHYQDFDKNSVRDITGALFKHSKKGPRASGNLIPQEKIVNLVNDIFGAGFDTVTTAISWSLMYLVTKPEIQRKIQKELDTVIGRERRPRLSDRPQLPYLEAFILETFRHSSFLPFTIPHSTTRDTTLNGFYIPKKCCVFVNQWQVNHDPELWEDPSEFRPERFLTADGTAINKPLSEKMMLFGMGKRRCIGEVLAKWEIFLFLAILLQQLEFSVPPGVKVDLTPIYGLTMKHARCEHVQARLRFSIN
How it was run: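 Inhibition was calculated relative to 57 uM furafylline (full inhibition). The reaction used human CYP1A2 at 20nM with Luciferin-ME at its Km, 100uM, driven by an NADPH-regenerating system for 60 min at room temperature.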

[3] = Stat Signaling Pathway (AID 446);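 note: ME-180 cervical cancer cells given 40 pM IL-6 alongside compound; SIE-controlled beta-lactamase reporter measured as 460/530 nm FRET emission ratio; % is set by controls: 0 for no effect and ±100 for the full control effect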
How it was run: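 Reporter line: ME-180 cervical carcinoma, SIE-beta-lactamase. Treatment: compound with 40 pM IL-6, 5 hrs, 37 C, in low-serum OPTI-MEM with 10 mM HEPES pH 7.3. Detection: 460/530 nm fluorescence.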

[4] = biological target: Glucocorticoid receptor (Homo sapiens) (UniProt P04150); experiment: GR-GFP Redistribution (AID 450;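 active = compounds whose dose series gives a full or clear partial fitted curve of increased nuclear translocation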; note: potency is the fitted concentration of half-maximal effect); details: U2OS GR-GFP nuclear translocation, laser cytometry, 2 h
Sequence of Glucocorticoid receptor (Homo sapiens) (P04150 whole entry, looked up, the tested form may be a part): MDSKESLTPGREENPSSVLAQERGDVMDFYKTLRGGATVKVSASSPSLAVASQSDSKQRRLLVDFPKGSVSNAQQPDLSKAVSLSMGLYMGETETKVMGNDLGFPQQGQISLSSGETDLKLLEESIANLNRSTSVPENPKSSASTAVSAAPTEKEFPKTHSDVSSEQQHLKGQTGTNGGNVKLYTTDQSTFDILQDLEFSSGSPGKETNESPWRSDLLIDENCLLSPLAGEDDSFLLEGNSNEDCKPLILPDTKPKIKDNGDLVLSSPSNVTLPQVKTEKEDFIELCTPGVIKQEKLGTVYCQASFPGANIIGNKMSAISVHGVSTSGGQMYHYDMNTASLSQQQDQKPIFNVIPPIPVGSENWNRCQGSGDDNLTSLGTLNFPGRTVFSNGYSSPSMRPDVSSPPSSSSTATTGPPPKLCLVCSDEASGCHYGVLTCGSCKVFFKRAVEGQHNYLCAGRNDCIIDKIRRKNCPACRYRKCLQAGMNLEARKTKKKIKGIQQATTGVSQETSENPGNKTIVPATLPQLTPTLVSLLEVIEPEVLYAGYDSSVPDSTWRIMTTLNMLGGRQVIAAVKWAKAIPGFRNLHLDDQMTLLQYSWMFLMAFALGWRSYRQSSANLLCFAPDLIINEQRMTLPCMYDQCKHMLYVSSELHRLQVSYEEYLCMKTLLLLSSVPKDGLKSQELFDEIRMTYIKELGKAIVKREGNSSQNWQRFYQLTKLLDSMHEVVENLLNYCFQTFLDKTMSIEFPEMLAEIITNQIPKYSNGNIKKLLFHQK

[5] = biological target: Glucocorticoid receptor (Homo sapiens) (UniProt P04150); experiment: GR-EFC Redistribution (AID 451; calls by dose curve; note: potency is the fitted concentration of half-maximal effect); details: CHO-K1 GR-EFC translocation, beta-gal luminescence, 2 h
How it was run: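 CHO-K1 cells expressing nuclear EA and GR-ED fragments of b-gal; compounds titrated up to 46 uM final, 2 h at 37 C. GR nuclear translocation read as complemented b-gal luminescence after 1 h RT detection.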

[6] = biological target: Mitogen-activated protein kinase 10 (Mus musculus) (UniProt Q61831); experiment: JNK3 AlphaScreen Assay (AID 530);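 note: kinase came from lysate of stimulated human HepG2 cells; signal reports phosphorylation of biotinylated GST-cJun 1-79 at Ser73 with 10 µM ATP; % is set by controls: 0 for no effect and ±100 for the full control effect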
How it was run: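 qHTS format: compounds tested as titrations against IL-1beta/TNF-alpha-activated HepG2 lysate JNK3 with biotin-GST-cJun substrate and 10 uM ATP at room temperature. Loss of anti-phospho-cJun AlphaScreen signal indicates inhibition.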

[7] = biological target: 3',5'-cyclic-AMP phosphodiesterase 4B (Homo sapiens) (UniProt Q07343); experiment: qHTS Assay for Inhibitors of PDE-IV (AID 607; active = well fitted activation curve with a large enough effect in the main read-out, with a control signal flat, not every such curve was filed as active; note: % of control where 0% means no effect)
Sequence of 3',5'-cyclic-AMP phosphodiesterase 4B (Homo sapiens) (Q07343 whole entry, looked up): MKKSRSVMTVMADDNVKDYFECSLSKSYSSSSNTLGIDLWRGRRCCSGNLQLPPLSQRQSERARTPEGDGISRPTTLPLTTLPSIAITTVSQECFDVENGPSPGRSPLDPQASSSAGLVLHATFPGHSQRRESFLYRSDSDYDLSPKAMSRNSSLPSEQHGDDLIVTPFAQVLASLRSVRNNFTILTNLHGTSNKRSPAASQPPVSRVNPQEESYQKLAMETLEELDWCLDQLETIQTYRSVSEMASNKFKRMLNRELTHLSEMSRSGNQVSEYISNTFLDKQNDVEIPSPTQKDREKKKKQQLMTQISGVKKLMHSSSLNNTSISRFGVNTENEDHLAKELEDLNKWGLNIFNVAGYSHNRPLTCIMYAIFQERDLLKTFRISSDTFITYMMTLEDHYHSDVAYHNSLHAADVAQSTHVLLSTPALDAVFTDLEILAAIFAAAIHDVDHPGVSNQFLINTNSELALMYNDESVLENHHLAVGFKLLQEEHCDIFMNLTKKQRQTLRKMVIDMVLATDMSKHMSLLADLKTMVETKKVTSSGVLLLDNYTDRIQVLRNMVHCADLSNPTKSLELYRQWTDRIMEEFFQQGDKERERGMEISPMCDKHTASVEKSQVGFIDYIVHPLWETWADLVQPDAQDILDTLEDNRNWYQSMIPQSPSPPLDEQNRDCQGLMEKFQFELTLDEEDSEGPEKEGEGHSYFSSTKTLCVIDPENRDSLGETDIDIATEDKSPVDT
How it was run: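 Cell-based read-out of cAMP via a modified cyclic nucleotide-gated channel and membrane potential dye (535/590 nm) in HEK293 cells expressing PDE4 endogenously. Compounds tested up to 22.9 uM final; 100 uM RO 20-1724 reference.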

[8] = biological target: Guanine nucleotide-binding protein G(i) subunit alpha-1 (Homo sapiens) (UniProt P63096); experiment: qHTS Assay for Inhibitors of RGS12 GoLoco Motif Activity (Green Fluorophore) (AID 879; active = well fitted curve in the direction sought with a large enough effect; an effect the other way counts as inactive or inconclusive; note: potency is the fitted concentration of half-maximal effect)
How it was run: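 Fluorescence polarization assay: 50 nM Gαi1 with 10 nM FITC-labeled RGS12 GoLoco peptide in 10 mM Tris pH 7.5, 150 mM NaCl, 0.1 mM GDP, 0.05% NP40, 10 min at room temperature with compound.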

[9] = biological target: Cytochrome P450 3A4 (Homo sapiens) (UniProt P08684); experiment: qHTS Assay for Activators of Cytochrome P450 3A4 (AID 885; active = well fitted curve in the direction sought with a large enough effect; an effect the other way counts as inactive or inconclusive; note: nearly all actives have a fitted effect of over 65% in size)
Sequence of Cytochrome P450 3A4 (Homo sapiens) (P08684 whole entry, looked up): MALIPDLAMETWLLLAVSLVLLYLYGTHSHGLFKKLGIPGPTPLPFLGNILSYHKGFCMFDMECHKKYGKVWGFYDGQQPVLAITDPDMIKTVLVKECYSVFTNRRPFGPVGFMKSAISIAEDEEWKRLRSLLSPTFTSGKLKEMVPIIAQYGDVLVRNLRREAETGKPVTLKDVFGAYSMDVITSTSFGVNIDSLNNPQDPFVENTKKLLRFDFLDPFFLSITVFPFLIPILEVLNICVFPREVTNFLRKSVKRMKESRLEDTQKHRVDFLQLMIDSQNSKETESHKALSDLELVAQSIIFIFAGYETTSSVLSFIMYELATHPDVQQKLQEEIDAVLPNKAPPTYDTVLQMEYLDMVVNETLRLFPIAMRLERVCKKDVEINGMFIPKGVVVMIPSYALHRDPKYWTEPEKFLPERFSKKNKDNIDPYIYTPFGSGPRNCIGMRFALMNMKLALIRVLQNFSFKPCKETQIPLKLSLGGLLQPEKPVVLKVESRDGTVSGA
How it was run: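 Signal was normalized against complete inhibition by 57 uM ketoconazole. The reaction used 20nM CYP3A4 with 25uM Luciferin-PPXE, 10-min compound preincubation and a 60-min NADPH-supported step at RT.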

[10] = qHTS Assay for Identification of Small Molecule Antagonists for Thrombopoietin (TPO) Signaling Pathway (AID 918; active = well fitted curve in the direction sought with a large enough effect; an effect the other way counts as inactive or inconclusive; note: potency is the fitted concentration of half-maximal effect; nearly all actives have a fitted effect of over 60% in size); details: TPO-dependent cell signaling reporter, antagonist mode
How it was run: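 First, Ba/F3 reporter cells expressing human TPO receptor were held overnight without IL-3. Next, compound and 26 pM TPO were added. After 24 hrs incubation at 37 C, luciferase luminescence under the Glycoprotein IIb promoter was recorded.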

[11] = biological target: Muscarinic acetylcholine receptor M1 (Rattus norvegicus) (UniProt P08482); experiment: qHTS Assay for Antagonists of Acetylcholine Muscarinic M1 Receptor: Kinetic Measurement of Intracellular Calcium Response (AID 943; active = well fitted curve in the direction sought with a large enough effect; an effect the other way counts as inactive or inconclusive; note: potency is the fitted concentration of half-maximal effect; nearly all actives have a fitted effect of over 75% in size)
Sequence of Muscarinic acetylcholine receptor M1 (Rattus norvegicus) (P08482 whole entry, looked up): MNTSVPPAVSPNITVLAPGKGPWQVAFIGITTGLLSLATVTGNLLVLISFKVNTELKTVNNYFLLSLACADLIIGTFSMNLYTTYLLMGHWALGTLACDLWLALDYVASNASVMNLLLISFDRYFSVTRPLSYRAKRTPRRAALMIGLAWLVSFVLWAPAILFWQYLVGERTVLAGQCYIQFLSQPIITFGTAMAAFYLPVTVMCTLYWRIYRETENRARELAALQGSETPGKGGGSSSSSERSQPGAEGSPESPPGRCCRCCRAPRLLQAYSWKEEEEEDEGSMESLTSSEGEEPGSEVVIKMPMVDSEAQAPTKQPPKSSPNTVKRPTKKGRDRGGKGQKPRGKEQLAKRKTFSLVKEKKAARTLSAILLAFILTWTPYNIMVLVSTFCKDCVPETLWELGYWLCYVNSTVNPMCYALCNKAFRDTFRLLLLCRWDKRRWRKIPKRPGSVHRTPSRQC
How it was run: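 Intracellular calcium flux, recorded with Fluo-4 in a kinetic plate reader, served as signal; the response to carbachol at EC80 (100 nM final) was taken as maximal over minimal fluorescence after a 10 min compound pre-incubation in rat M1-CHO cells.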

[12] = biological target: Muscarinic acetylcholine receptor M1 (Rattus norvegicus) (UniProt P08482); experiment: qHTS Assay for Antagonists of Acetylcholine Muscarinic M1 Receptor: Measurement of IP-One Response (AID 944; active = well fitted curve in the direction sought with a large enough effect; an effect the other way counts as inactive or inconclusive; note: nearly all actives have a fitted effect of over 75% in size; note: potency is the fitted concentration of half-maximal effect)
How it was run: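 Steps: plate transfected CHO-M1 cells overnight; add test compound, 10 min; add carbachol (200 nM, EC80) in stimulation buffer with LiCl; incubate 30 min; add labelled IP1 tracer and anti-IP1 antibody in lysis buffer; read HTRF after 10 min.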

[13] = biological target: Pyruvate kinase PKM (Homo sapiens) (UniProt P14618); experiment: qHTS Assay for Activators of Human Muscle Pyruvate Kinase (AID 954; active = well fitted curve in the direction sought with a large enough effect, not every such curve was filed as active;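 note: 0% = uninhibited enzyme and -100% = no enzyme or full thiadiazolimine inhibition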)
Sequence of Pyruvate kinase PKM (Homo sapiens) (P14618 whole entry, looked up): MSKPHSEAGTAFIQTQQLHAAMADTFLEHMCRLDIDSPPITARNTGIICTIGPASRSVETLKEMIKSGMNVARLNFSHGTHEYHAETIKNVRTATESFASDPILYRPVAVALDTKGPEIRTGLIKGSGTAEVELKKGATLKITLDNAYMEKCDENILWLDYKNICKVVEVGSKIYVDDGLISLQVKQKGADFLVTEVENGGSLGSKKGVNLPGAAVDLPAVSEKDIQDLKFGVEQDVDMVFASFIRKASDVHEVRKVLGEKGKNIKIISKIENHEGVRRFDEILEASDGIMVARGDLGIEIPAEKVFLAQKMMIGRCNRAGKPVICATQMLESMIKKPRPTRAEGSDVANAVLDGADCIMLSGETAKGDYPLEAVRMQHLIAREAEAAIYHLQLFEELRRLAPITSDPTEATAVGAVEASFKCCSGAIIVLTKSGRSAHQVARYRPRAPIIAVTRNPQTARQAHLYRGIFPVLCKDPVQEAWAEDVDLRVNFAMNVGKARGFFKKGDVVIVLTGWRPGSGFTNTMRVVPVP
How it was run: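 Human PKM2 activity is measured as ATP generation, detected by luciferase-coupled luminescence. The enzyme (0.1 nM) acts on 0.5 mM PEP and 0.1 mM ADP for 1 h at ambient temperature; data are normalized to uninhibited and full-inhibition wells.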

[14] = biological target: Alpha-galactosidase (Coffea arabica) (UniProt Q42656); experiment: Counterscreen for Glucocerebrosidase Inhibitors: qHTS Assay for Coffee Bean alpha-Galactosidase at pH 4.5 (AID 957; active = well fitted curve in the direction sought with a large enough effect; an effect the other way counts as inactive or inconclusive;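 note: plate controls were enzyme alone for no effect and no enzyme for full effect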)
Sequence of Alpha-galactosidase (Coffea arabica) (Q42656 whole entry, looked up): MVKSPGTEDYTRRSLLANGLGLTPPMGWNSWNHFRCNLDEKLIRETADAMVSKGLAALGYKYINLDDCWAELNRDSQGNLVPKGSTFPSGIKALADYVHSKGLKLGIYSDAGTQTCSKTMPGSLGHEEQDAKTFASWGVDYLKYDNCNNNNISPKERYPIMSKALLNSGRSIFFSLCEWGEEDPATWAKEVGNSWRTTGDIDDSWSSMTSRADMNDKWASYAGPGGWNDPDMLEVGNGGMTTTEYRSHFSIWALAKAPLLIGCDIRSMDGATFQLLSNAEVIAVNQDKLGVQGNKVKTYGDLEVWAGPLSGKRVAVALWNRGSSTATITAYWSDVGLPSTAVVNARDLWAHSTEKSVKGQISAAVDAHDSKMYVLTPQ
How it was run: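 AC50 values derive from Hill-equation modeling of concentration-response data, normalized to no-enzyme and full-activity controls. The pH 4.5 citrate assay used 2 nM coffee bean enzyme and 80 uM fluorogenic substrate for 20 min.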

[15] = biological target: Pyruvate kinase PKM (Homo sapiens) (UniProt P14618); experiment: qHTS Assay for Inhibitors of Human Muscle Pyruvate Kinase (AID 958; active = well fitted curve in the direction sought with a large enough effect; an effect the other way counts as inactive or inconclusive)
How it was run: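 PKM2, human, >95% pure, 0.1 nM; PEP 0.5 mM (Km), ADP 0.1 mM; 50 mM imidazole pH 7.2, 50 mM KCl, 0.01% Tween 20, 0.05% BSA; 1 h RT; luciferase luminescence readout.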

[16] = biological target: Pyruvate kinase (Leishmania mexicana) (UniProt Q27686); experiment: qHTS Validation Assay for Activators of Leishmania Mexicana Pyruvate Kinase (AID 959; active = well fitted curve in the direction sought with a large enough effect; an effect the other way counts as inactive or inconclusive)
How it was run: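 Pyruvate kinase activity of E451W LmPYK (0.2 nM) was followed as ATP output after 1 h at room temperature with 0.5 mM PEP and 0.1 mM ADP, detected by PKLight luminescence.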

[17] = biological target: Alpha-galactosidase A (Homo sapiens) (UniProt P06280); experiment: Counterscreen for Glucocerebrosidase Inhibitors: qHTS Assay for Human alpha-Galactosidase at pH 4.5 (AID 992; active = well fitted curve in the direction sought with a large enough effect; an effect the other way counts as inactive or inconclusive; note: 0% is about no effect)
Sequence of Alpha-galactosidase A (Homo sapiens) (P06280 whole entry, looked up): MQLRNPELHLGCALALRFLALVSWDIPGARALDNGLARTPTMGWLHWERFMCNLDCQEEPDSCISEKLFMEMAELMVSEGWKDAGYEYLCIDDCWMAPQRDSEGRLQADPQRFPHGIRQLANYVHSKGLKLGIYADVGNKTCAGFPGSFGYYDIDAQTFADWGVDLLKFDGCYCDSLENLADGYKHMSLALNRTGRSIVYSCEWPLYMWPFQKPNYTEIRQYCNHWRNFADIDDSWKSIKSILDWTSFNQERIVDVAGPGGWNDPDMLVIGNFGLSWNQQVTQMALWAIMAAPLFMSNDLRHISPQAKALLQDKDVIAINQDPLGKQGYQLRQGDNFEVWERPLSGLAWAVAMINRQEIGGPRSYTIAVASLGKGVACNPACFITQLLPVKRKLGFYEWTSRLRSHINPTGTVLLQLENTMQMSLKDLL
How it was run: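 Quantitative HTS: compounds tested from 0.7 nM up to 77 uM against 2 nM enzyme with 80 uM 4-MU alpha-D-galactopyranoside. The 20 min room-temperature reaction is stopped with 1M NaOH/1M glycine, pH 10.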

[18] = biological target: alpha-glucosidase (Oryza sativa, rice) (UniProt Q653V4); experiment: Counterscreen for Glucocerebrosidase Inhibitors: qHTS Assay for Rice alpha-Glucosidase at pH 5.0 (AID 997; active = well fitted curve in the direction sought with a large enough effect; an effect the other way counts as inactive or inconclusive;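 note: 0% = full activity with enzyme and -100% = basal without enzyme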)
How it was run: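 Rice alpha-glucosidase (4 nM final) with 400 uM 4-methylumbelliferyl-alpha-D-glucopyranoside in citrate buffer pH 5.0, 20 min at room temperature, stopped at pH 10; fluorescence 365/440 nm, compounds 0.7 nM–77 uM, AC50 from Hill fits.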

[19] = biological target: Alpha-galactosidase (Coffea arabica) (UniProt Q42656); experiment: Counterscreen for Glucocerebrosidase Inhibitors: qHTS Assay for Coffee Bean alpha-Galactosidase at pH 5.9 (AID 998; active = well fitted curve in the direction sought with a large enough effect; an effect the other way counts as inactive or inconclusive;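 note: plate controls were uninhibited enzyme for no effect and no-enzyme basal signal for full effect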)
How it was run: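 Green coffee bean enzyme (2 nM) with 4-methylumbelliferyl alpha-D-galactopyranoside (80 uM) in 50 mM citric acid, 0.005% Tween-20, pH 5.9, 20 min at room temperature; compounds 0.7 nM–77 uM. Stopped at pH 10, fluorescence Ex365/Em440; Hill-fit AC50.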

[20] = NFAT Signaling Pathway (AID 444); details: Jurkat NFAT-bla M1, carbachol, beta-lactamase ratio, 5 h; at 17.2 µM (top of the series) unless noted;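 note: carbachol stimulus at about its EC50 of 1 µM final; % is set by controls: 0 for no effect and ±100 for the full control effect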
How it was run: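 Jurkat cells with NFAT-driven β-lactamase reporter and co-expressed M1 receptor, stimulated with carbachol (final 1 uM, ~EC50), compound titration, 5 h at 37 °C. CCF4 loaded 1 h at RT; 460/530 nm ratio gave %activity and AC50.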

[21] = biological target: Cytochrome P450 2C9 (Homo sapiens) (UniProt P11712); experiment: qHTS Assay for Inhibitors and Substrates of Cytochrome P450 2C9 (AID 883; active = well fitted curve in the direction sought with a large enough effect; an effect the other way counts as inactive or inconclusive; note: % is set by controls: 0 for no effect and ±100 for the full control effect; nearly all actives have a fitted effect of over 60% in size)
How it was run: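 10nM CYP2C9 + 100uM Luciferin-H (=KM), 25mM KPO4; cpd 10 min 37C; NADPH regen, 60 min 37C; stop/detect with P450 Glo-Buffer 20 min; luminescence. Norm. to 57uM sulphaphenazole as full inhibition.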

[22] = biological target: Cytochrome P450 2D6 (Homo sapiens) (UniProt P10635); experiment: qHTS Assay for Inhibitors and Substrates of Cytochrome P450 2D6 (AID 891; active = well fitted curve in the direction sought with a large enough effect; an effect the other way counts as inactive or inconclusive;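 note: luciferin methyl ether substrate demethylated by CYP2D6 with NADPH regeneration; % is set by controls: 0 for no effect and ±100 for the full control effect; nearly all actives have a fitted effect of over 60% in size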)
How it was run: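 Human CYP2D6 (5 nM) with 30 uM Luciferin-ME EGE (at Km) in 100 mM KPO4, compound preincubated 10 min, then NADPH regeneration system for 60 min at room temperature. Luciferin read by luminescence; normalized to 1.43 uM quinidine.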

[23] = biological target: Cytochrome P450 2C19 (Homo sapiens) (UniProt P33261); experiment: qHTS Assay for Inhibitors and Substrates of Cytochrome P450 2C19 (AID 899; active = well fitted curve in the direction sought with a large enough effect; an effect the other way counts as inactive or inconclusive; note: % is set by controls: 0 for no effect and ±100 for the full control effect; nearly all actives have a fitted effect of over 60% in size)
Sequence of Cytochrome P450 2C19 (Homo sapiens) (P33261 whole entry, looked up): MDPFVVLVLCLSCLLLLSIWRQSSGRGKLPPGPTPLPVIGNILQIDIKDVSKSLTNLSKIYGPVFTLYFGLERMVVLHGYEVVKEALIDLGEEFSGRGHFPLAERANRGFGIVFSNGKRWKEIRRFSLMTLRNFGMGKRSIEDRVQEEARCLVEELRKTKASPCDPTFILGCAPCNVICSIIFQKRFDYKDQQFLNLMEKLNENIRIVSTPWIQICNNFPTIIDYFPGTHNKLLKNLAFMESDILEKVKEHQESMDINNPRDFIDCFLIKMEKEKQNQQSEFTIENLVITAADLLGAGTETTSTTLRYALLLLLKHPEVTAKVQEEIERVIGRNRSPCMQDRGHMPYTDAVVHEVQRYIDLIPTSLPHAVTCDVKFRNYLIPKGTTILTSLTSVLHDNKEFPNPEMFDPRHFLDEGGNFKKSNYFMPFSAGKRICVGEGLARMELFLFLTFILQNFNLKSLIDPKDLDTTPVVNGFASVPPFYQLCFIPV
How it was run: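 Luminescent read-out of luciferin formed from Luciferin-H EGE (10uM, equal to KM). Enzyme 5nM in 50mM KPO4; compound added, 10 min at 37C, then NADPH regenerating system for 60 min at 37C. Full inhibition defined by 57uM ketoconazole.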

NC(N)=Nc1ccc2[nH]c3c(c2c1)C[C@]1(O)[C@@H]2Cc4ccc(O)c5c4[C@]1(CCN2CC1CC1)[C@H]3O5
active: Potency [8] 25.1 µM | Potency [10] 12.6 µM | Potency [11] 3.55 µM | Potency [12] 7.94 µM | Potency [15] 10 µM
inactive: activity change, negative = inhibition [1] -18.3% [at 38 µM] | Potency [2] | outcome [3] | Potency [4] > 46 µM | Potency [5] > 46 µM | outcome [6] | outcome [7] | Potency [9] | outcome [13] | outcome [14] | outcome [16] | outcome [17] | outcome [18] | outcome [19]

CCOC(=O)[C@]1(C#N)[C@@H]2C=CC(C(C)=O)=CN2[C@@H](C(N)=O)[C@@H]1c1ccsc1
inactive: activity change, negative = inhibition [1] -0.365% | activity change, negative = inhibition [20] -15.2% | outcome [3] | Potency [4] > 20.6 µM

N[C@]1(C(=O)O)CC[C@@H](C(=O)O)C1
inactive: activity change, negative = inhibition [1] -3.05% [at 38 µM] | Potency [2] | outcome [3] | Potency [4] > 46 µM | Potency [5] > 46 µM | outcome [7] | Potency [21] | Potency [22] | Potency [23]

COc1ccc2c(c1OC)C(=O)OC2c1c(O)n(C2CCCCC2)c(=O)[nH]c1=O (centres undefined)
inactive: activity change, negative = inhibition [1] -13.3% | activity change, negative = inhibition [20] -3.36% | outcome [3] | Potency [4] > 20.6 µM

CC(=C1C(=O)c2ccccc2C1=O)N1CCN(CCN=Cc2c(O)n(C)c(=O)n(C)c2=O)CC1
inactive: activity change, negative = inhibition [1] -15.2% | activity change, negative = inhibition [20] -5.34% | outcome [3] | Potency [4] > 20.6 µM

COc1ccc(-n2c(SC)nc3ccccc3c2=O)cc1
inactive: activity change, negative = inhibition [1] 0.0474% | activity change, negative = inhibition [20] 12.3% | outcome [3] | Potency [4] > 20.6 µM

C[C@@]12CC[C@H]3[C@@H](CCC4=CC(=O)CC[C@]43C)[C@H]1CCC2=O
inactive: activity change, negative = inhibition [1] 2.25% [at 38 µM] | Potency [2] | activity change, negative = inhibition [20] 9.12% [at 38 µM] | outcome [3] | outcome [6] | outcome [7] | Potency [21] | Potency [22] | Potency [23]

CCCN1CCc2cccc3c2[C@@H]1Cc1ccc(O)c(O)c1-3
inactive: activity change, negative = inhibition [1] 6.42% [at 38 µM] | outcome [3] | Potency [4] > 46 µM | Potency [5] > 46 µM | outcome [7] | Potency [9] | Potency [12] | outcome [13] | outcome [14] | outcome [17] | outcome [18] | outcome [19]
active: Potency [2] 3.98 µM | Potency [10] 12.6 µM

CCCCCCn1c(O)c(C(C)=NC)c(=O)[nH]c1=O
inactive: activity change, negative = inhibition [1] -9.96% | activity change, negative = inhibition [20] 21.1% | outcome [3] | Potency [4] > 20.6 µM

O=C1NC(=O)C(C/C=C/c2ccccc2)C(=O)N1
inactive: activity change, negative = inhibition [1] 9.27% | activity change, negative = inhibition [20] -11.1% | outcome [3] | Potency [4] > 20.6 µM

CCOc1ccc(-n2c(O)c(C=NCCN3CCNCC3)c(=O)[nH]c2=O)cc1
inactive: activity change, negative = inhibition [1] 9.57% | activity change, negative = inhibition [20] 0.77% | outcome [3] | Potency [4] > 20.6 µM

— PubChem BioAssay (NCATS)
